# Source: PubChem BioAssay AID1159580 (chemical genetic matrix, 2015)
# Hit rate of the full screen: of about 5,500 compounds, about 2,000 (36%) were called active. Not shown: some 18% with an inconclusive outcome. This is one part of the list. Values without a mark were called inactive. Rule as the data show it: active = normalized growth mostly below about 0.91 (no sharp cut-off); inconclusive = no clear call, values can overlap the other calls; inactive = mostly above about 0.92.
# Experiment: chemical genetic growth profiling, strain panel (AID 1159580);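 also: tested at 20 µM; growth read once vehicle control cultures reached saturation at 30 °C; 1 = growth at the plate median or of vehicle wells; lower values mean less growth of the strain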
# Conditions: S. cerevisiae deletion strains, growth OD
# [1] = locus YDL101C, strain DUN1, stronger effect = lower value
# [2] = locus YHR030C, strain SLT2, stronger effect = lower value
smiles,measurement,setting,value
Cc1ccc(NS(C)(=O)=O)cc1N=Cc1ccc(Cl)c(Cl)c1,normalized growth,"locus YAL013W, strain DEP1, stronger effect = lower value",0.989
same,normalized growth,"locus YBR229C, strain ROT2, stronger effect = lower value",1
same,normalized growth,[1],0.965
same,normalized growth,"locus YDR150W, strain NUM1, stronger effect = lower value",0.879
same,normalized growth,"locus YEL061C, strain CIN8, stronger effect = lower value",1.02
same,normalized growth,"locus YGR078C, strain PAC10, stronger effect = lower value",0.996
same,normalized growth,"locus YGR229C, strain SMI1, stronger effect = lower value",1
same,normalized growth,[2],0.891
same,normalized growth,"locus YHR087W, strain rtc3, stronger effect = lower value",1.03
same,normalized growth,"locus YJL187C, strain SWE1, stronger effect = lower value",1.01
same,normalized growth,"locus YJR043C, strain POL32, stronger effect = lower value",0.989
same,normalized growth,"locus YJR075W, strain HOC1, stronger effect = lower value",0.965
same,normalized growth,"locus YKL190W, strain CNB1, stronger effect = lower value",0.999
same,normalized growth,"locus YLR039C, strain RIC1, stronger effect = lower value",0.984
same,normalized growth,"locus YLR058C, strain SHM2 (second series), stronger effect = lower value",1.02
same,normalized growth,"locus YLR085C, strain ARP6, stronger effect = lower value",1.01
same,normalized growth,"locus YLR262C, strain YPT6, stronger effect = lower value",0.951
same,normalized growth,"locus YML094W, strain GIM5, stronger effect = lower value",0.994
same,normalized growth,"locus YMR219W, strain ESC1, stronger effect = lower value",1.01
same,normalized growth,"locus YMR263W, strain SAP30, stronger effect = lower value",0.988
same,normalized growth,"locus YNL128W, strain TEP1, stronger effect = lower value",0.976
same,normalized growth,"locus YNL153C, strain GIM3, stronger effect = lower value",0.986
same,normalized growth,"locus YNL298W, strain CLA4 (second series), stronger effect = lower value",0.866
same,normalized growth,"locus YNL322C, strain KRE1, stronger effect = lower value",1
same,normalized growth,"locus YNR030W, strain Alg12, stronger effect = lower value",0.983
same,normalized growth,"locus YOL006C, strain TOP1, stronger effect = lower value",0.959
same,normalized growth,"locus YPL055C, strain LGE1, stronger effect = lower value",0.991
same,normalized growth,"locus YPL241C, strain CIN2, stronger effect = lower value",0.993
same,normalized growth,"locus YPR135W, strain CTF4, stronger effect = lower value",0.706
Cc1ccc(NS(=O)(=O)c2ccc(Cl)cc2)c(N=Cc2cc(Cl)cc(Cl)c2O)c1,normalized growth,"locus YAR019C, strain CDC15, stronger effect = lower value",0.952
same,normalized growth,"locus YBL105C, strain PKC1, stronger effect = lower value",0.965
same,normalized growth,"locus YBR135W, strain CKS1, stronger effect = lower value",0.955
same,normalized growth,"locus YBR136W, strain MEC1, stronger effect = lower value",0.961
same,normalized growth,"locus YBR160W, strain CDC28, stronger effect = lower value",0.961
same,normalized growth,"locus YDL017W, strain CDC7, stronger effect = lower value",0.958
same,normalized growth,"locus YDL028C, strain MPS1, stronger effect = lower value",0.96
same,normalized growth,[1],0.968
same,normalized growth,"locus YDL108W, strain KIN28, stronger effect = lower value",0.954
same,normalized growth,"locus YDL132W, strain cdc53, stronger effect = lower value",0.962
same,normalized growth,"locus YDL214C, strain PRR2, stronger effect = lower value",0.277 (active)
same,normalized growth,"locus YDR052C, strain DBF4, stronger effect = lower value",0.961
same,normalized growth,"locus YDR054C, strain cdc34, stronger effect = lower value",0.929
same,normalized growth,"locus YDR226W, strain ADK1, stronger effect = lower value",0.958
same,normalized growth,"locus YDR477W, strain SNF1, stronger effect = lower value",0.252 (active)
same,normalized growth,"locus YER123W, strain YCK3, stronger effect = lower value",0.169 (active)
same,normalized growth,"locus YER133W, strain GLC7, stronger effect = lower value",0.269 (active)
same,normalized growth,"locus YFL009W, strain cdc4, stronger effect = lower value",0.945
same,normalized growth,"locus YFL029C, strain CAK1, stronger effect = lower value",0.95
same,normalized growth,"locus YFR003C, strain YPI1, stronger effect = lower value",0.948
same,normalized growth,"locus YFR019W, strain FAB1, stronger effect = lower value",0.342 (active)
same,normalized growth,"locus YFR028C, strain CDC14, stronger effect = lower value",0.965
same,normalized growth,"locus YGR040W, strain KSS1, stronger effect = lower value",0.323 (active)
same,normalized growth,"locus YGR052W, strain FMP48, stronger effect = lower value",0.219 (active)
same,normalized growth,"locus YGR092W, strain DBF2, stronger effect = lower value",0.137 (active)
same,normalized growth,[2],0.118 (active)
same,normalized growth,"locus YHR079C, strain IRE1, stronger effect = lower value",0.151 (active)
same,normalized growth,"locus YHR082C, strain KSP1, stronger effect = lower value",0.147 (active)
same,normalized growth,"locus YHR205W, strain SCH9, stronger effect = lower value",0.154 (active)
same,normalized growth,"locus YIL147C, strain SLN1, stronger effect = lower value",0.949
same,normalized growth,"locus YJL095W, strain BCK1, stronger effect = lower value",0.15 (active)
same,normalized growth,"locus YJL157C, strain FAR1, stronger effect = lower value",0.162 (active)
same,normalized growth,"locus YJR016C, strain ILV3, stronger effect = lower value",0.967
same,normalized growth,"locus YJR066W, strain TOR1 (second series), stronger effect = lower value",0.363 (active)
same,normalized growth,"locus YJR066W, strain TOR1, stronger effect = lower value",0.144 (active)
same,normalized growth,"locus YKL048C, strain ELM1, stronger effect = lower value",0.336 (active)
same,normalized growth,"locus YKL067W, strain YNK1, stronger effect = lower value",0.257 (active)
same,normalized growth,"locus YKL101W, strain HSL1, stronger effect = lower value",0.291 (active)
same,normalized growth,"locus YKL193C, strain SDS22, stronger effect = lower value",0.968
same,normalized growth,"locus YKL203C, strain TOR2, stronger effect = lower value",0.273 (active)
same,normalized growth,"locus YLR113W, strain HOG1, stronger effect = lower value",0.3 (active)
same,normalized growth,"locus YLR133W, strain CKI1, stronger effect = lower value",0.198 (active)
same,normalized growth,"locus YLR403W, strain SFP1, stronger effect = lower value",0.118 (active)
same,normalized growth,"locus YML070W, strain DAK1, stronger effect = lower value",0.203 (active)
same,normalized growth,"locus YMR001C, strain CDC5, stronger effect = lower value",0.971
same,normalized growth,"locus YMR205C, strain PFK2 (second series), stronger effect = lower value",0.289 (active)
same,normalized growth,"locus YMR277W, strain FCP1, stronger effect = lower value",0.936
same,normalized growth,"locus YNL006W, strain LST8, stronger effect = lower value",0.946
same,normalized growth,"locus YNL020C, strain ARK1, stronger effect = lower value",0.17 (active)
same,normalized growth,"locus YNL161W, strain CBK1, stronger effect = lower value",0.951
same,normalized growth,"locus YNL183C, strain NPR1, stronger effect = lower value",0.208 (active)
same,normalized growth,"locus YNL207W, strain RIO2, stronger effect = lower value",0.949
same,normalized growth,"locus YNL222W, strain SSU72, stronger effect = lower value",0.963
same,normalized growth,"locus YNL307C, strain MCK1 (second series), stronger effect = lower value",0.145 (active)
same,normalized growth,"locus YOL078W, strain AVO1, stronger effect = lower value",0.962
same,normalized growth,"locus YOL136C, strain PFK27, stronger effect = lower value",0.193 (active)
same,normalized growth,"locus YOR061W, strain CKA2, stronger effect = lower value",0.196 (active)
same,normalized growth,"locus YOR119C, strain RIO1, stronger effect = lower value",0.303 (active)
same,normalized growth,"locus YOR231W, strain MKK1, stronger effect = lower value",0.203 (active)
same,normalized growth,"locus YOR329C, strain SCD5, stronger effect = lower value",0.96
same,normalized growth,"locus YPL031C, strain PHO85, stronger effect = lower value",0.231 (active)
same,normalized growth,"locus YPL153C, strain RAD53, stronger effect = lower value",0.234 (active)
same,normalized growth,"locus YPL204W, strain HRR25, stronger effect = lower value",0.211 (active)
same,normalized growth,"locus YPL209C, strain IPL1, stronger effect = lower value",0.958
same,normalized growth,"locus YPL256C, strain CLN2, stronger effect = lower value",0.255 (active)
same,normalized growth,"locus YPR025C, strain CCL1, stronger effect = lower value",0.959
same,normalized growth,"locus YPR106W, strain ISR1, stronger effect = lower value",0.959
same,normalized growth,"locus YPR111W, strain DBF20, stronger effect = lower value",0.943
same,normalized growth,"strain NNK1, stronger effect = lower value",0.776 (active)
same,normalized growth,"strain TSCII, stronger effect = lower value",0.959
